Reference: PubChem BioAssay (NCATS)
Inconclusive results are not listed. A call without a number means that no potency is given here. A number with no mark means an inactive call. Calls of active or inactive are those of the source. The call rests on the fitted dose curve; in most records, active means well fitted inhibition curve with a large enough effect; inconclusive means small, poorly fitted or top-dose-only effect; inactive means flat fitted curve, though single readings scatter.

These compounds were tested on Zika virus NS2B-NS3 protease (assay: Primary screen GU AMC qHTS for Zika virus inhibitors (AID 1347154; further: nearly all actives have a fitted effect of over 70% in size)). Conditions: Zika NS2B-NS3 unlinked protease, AMC fluorogenic substrate; series mostly up to 54.1 µM.
Outline: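 Fluorogenic AMC-substrate cleavage by noncovalent NS2B-NS3 protease complex (25 nM, pH 8.0 Tris buffer with Tween 20) followed for 15 minutes at room temperature (~20% conversion). Percent inhibition from ex340/em450 signal change, fitted by 4-parameter Hill equation.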

SMILES	Potency	activity change, negative = inhibition
Cc1c(C)n(CCN(C)C)c2ccc(C(=O)OCCN(C)C)cc12	inactive	
N[C@@H](CCC(=O)N[C@@H](CS)C(=O)NCC(=O)O)C(=O)O	inactive	
C#C[C@]1(O)CC[C@H]2[C@@H]3CCC4=CC(=O)CC[C@@H]4[C@H]3CC[C@@]21C	inactive	
NC[C@H]1O[C@H](O[C@H]2[C@H](O[C@@H]3O[C@H](CO)[C@@H](O)[C@H]3O)C(O)[C@H](N)C[C@@H]2N)[C@H](N)[C@@H](O)[C@@H]1O (stereo partly drawn)		-1.02% [at 6.83 µM]
COc1cc(/C=C/C(=O)O[C@H]2CC[C@]34C[C@]35CC[C@]3(C)[C@@H]([C@H](C)CCC=C(C)C)CC[C@@]3(C)[C@@H]5CC[C@H]4C2(C)C)ccc1O	inactive	
Cc1c(C(C)C)c(=O)n(-c2ccccc2)n1C	inactive	
C#C[C@]1(OC(C)=O)CC[C@H]2[C@@H]3CCC4=C[C@@H](OC(C)=O)CC[C@@H]4[C@H]3CC[C@@]21C	inactive	
COc1ccc(C2C(=O)c3ccccc3C2=O)cc1	inactive	
CN1CCC(=C2c3ccccc3Sc3ccccc32)CC1	inactive	
CC(O)(P(=O)(O)O)P(=O)(O)O	inactive	
C=CCc1ccc(O)c(OC)c1	inactive	
O=C(O)CCCCC(=O)O	inactive	
Cc1ncc(CSSCc2cnc(C)c(O)c2CO)c(CO)c1O	inactive	
Oc1c(I)cc(I)c2cccnc12	inactive	
NCCC(O)(P(=O)(O)O)P(=O)(O)O	inactive	
C=C(CC)C(=O)c1ccc(OCC(=O)O)c(Cl)c1Cl	inactive	
CCCCCCc1ccc(O)cc1O	inactive	
CCCCCCCCCCCCCCCCOP(=O)([O-])OCC[N+](C)(C)C	inactive	
